The campaign covered roughly 300,000 compounds. About 3,600 (1.2%) were called active. This is one part of a sample in which actives are shown more often than they occur. Cut-off read from the data, not from the text of the source: active = activation above about 30% (passing the limit was not always enough); inconclusive = no clear call, values can overlap the other calls.

This assay is described as follows: Wnt/beta-catenin pathway activators, primary screen, cell-based, plate reader, single point (AID 743398).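 Note: 0% = neutral control wells and 100% = positive control wells.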 The following applies: Wnt/beta-catenin reporter cell assay, activator, at 9.35 µM, hits give high values.
On to `Cc1ccc([C@H]2N[C@]3(CCCN(Cc4ccccc4)C3=O)[C@H]3C(=O)N(Cc4ccccc4)C(=O)[C@@H]23)cc1`, for which the activation is -1.11% (inactive). The same measure for `Cc1cccc(C)c1NC(=O)CSc1ccc([N+](=O)[O-])cn1`: -1.27% (inactive); for `Cc1ccc(S(=O)(=O)N2CCN(C(=O)CSc3cc(C)ccc3C)CC2)c(C)c1`: -0.764% (inactive).

Consider `COc1ccc(CN2C(=O)C(C)S/C2=N/N=C/c2ccco2)cc1` (stereo unspecified), for which the activation is 39.6% (active). Regarding `O=S1(=O)c2c(cccc2N2CCCC2)O[C@H](COCc2ccccc2)CN1C1CC1`, the activation was -2.59% (inactive).

As for `Cc1ccc(NC(=O)Nc2ccc3oc(C)nc3c2)cc1`, the activation is 53.7% (active). The same measure for `NC(=O)c1c(NC(=O)c2ccccc2)sc2c1CCCC2`: 1.12% (inactive); for `COc1ccc(OCC(=O)Nc2nnc(-c3ccco3)s2)cc1`: -4.19% (inactive). Next, `Cc1ccc(S(=O)(=O)N2CCN(C(=O)Cn3c(=O)cnc4ccccc43)CC2)c(C)c1`: 68.6% (active); `CCc1nc2c(OCc3ccc(C(F)(F)F)cc3)cccn2c1N(C)C(=O)CC(C)C`: -1.72% (inactive).

Turning to `O=[N+]([O-])c1ccc(Sc2n[nH]c(-c3ccco3)n2)nc1`, the activation was -0.107% (inactive). Next, `CCNc1nc(-c2cc3ccccc3o2)cs1`: 55.9% (active). Next, `Cc1ccn(CCC(=O)N2c3ccccc3CC2C)n1` (stereo unspecified): -0.727% (inactive); `CC(=O)Nc1ccc(Nc2c3ccccc3nc3ccccc23)cc1`: -1.24% (inactive). In the case of `COc1ccc(CCNC(=O)CSc2nc(-c3ccc(OC)c(OC)c3)ccc2C#N)cc1`, the activation is -3.46% (inactive). For `C=CCN1C(=O)C(Cc2cccc(Cl)c2)S/C1=N/N=C/c1ccco1` (stereo unspecified), the activation was -5.07% (inactive).

With `COc1ccc(/C=N/NS(=O)(=O)c2ccc(NC(C)=O)cc2)cc1`, the activation was 0.428% (inactive). The same measure for `O=C(/C=C/c1ccc(F)cc1)NCCNC(=O)/C=C/c1ccc(F)cc1`: -1.4% (inactive); for `CC(C)c1cc(C(=O)NC2CCCCCC2)c2ccccc2n1`: -2.8% (inactive).

On to `CSc1ccc(CN2CCC2(C)C(=O)NCc2ccccc2Br)cc1` (stereo unspecified), for which the activation is -0.564% (inactive). Next, `O=C(Nc1ccccc1F)c1ccc2c(c1)OCO2`: 44% (active). For `Cc1c(C(=O)NCc2ccc(C#N)cc2)sc(=O)n1Cc1ccc(C(=O)N(C)C)cc1`, the activation is -0.79% (inactive). The same measure for `COc1cc(/C=N/N2CCN(c3ccccc3)CC2)ccc1OC(C)=O`: 3.52% (inactive); for `Cn1cccc1C(=O)OCC(=O)NCCc1ccccc1`: 15.6% (inactive). As to `CCN(C(=O)CSc1ncnc2c1cnn2-c1ccccc1)C1CCS(=O)(=O)C1` (stereo unspecified), the activation is 0.526% (inactive).

With `Cc1cccc(NC(=O)Nc2ccc3c(c2)OCO3)n1`, the activation was 44.4% (active). The same measure for `COCCCNC(=O)c1ccc(-c2c(C)noc2C)c2ccoc12`: 3.17% (inactive).

As for `CNS(=O)(=O)c1ccc(NC(=O)Nc2ccc3c(c2)OCO3)cc1`, the activation is 26.8% (inactive). On to `O=C(Nc1ccccc1N1CCN(C(=O)c2ccccc2)CC1)c1ccc2c(c1)OCO2`, for which the activation is 1.55% (inactive). With `O=C(c1ccc(F)cc1)n1c(=S)nc2ccccn21`, the activation is 55.5% (active).

For `COc1ccc(F)cc1S(=O)(=O)N1CCCCC1`, the activation is -0.652% (inactive). As to `CCCCCCCCN1C(=O)[C@@H](CC(=O)NCc2ccccc2)C[C@@]2(C(=O)OC)C1=C[C@H](C(C)(C)C)O[C@@H]2C`, the activation is -15% (inactive). `Cc1cc(C)n2c(Nc3c(C)cccc3C)c(CCc3ccccc3)nc2n1`: the activation is -1.15% (inactive). Next, `O=C(Cc1ccc(Cl)cc1)c1ccccc1`: 39.9% (active); `CCOC(=O)c1cc(-c2sc(NC(=O)c3ccccc3)nc2C)n(-c2ccc(Br)cc2)n1`: -1.56% (inactive). Next, `Cc1ccc(C(=O)Nc2nnc(-c3ccncc3)s2)o1`: 2.92% (inactive).

Take `Cc1cc(Cl)ccc1C(=O)C1CCCN(C(=O)c2ccc3c(c2)OCO3)C1` (stereo unspecified): the activation was -2.01% (inactive). The same measure for `CCN1CCCC1CNC(=O)c1ccc2c(c1)NC(=O)/C(=C\c1ccccc1F)S2` (stereo unspecified): -0.637% (inactive).

Take `COc1ccc(N2c3ccccc3CN(Cc3ccccc3)[C@@H](C)[C@H]2Cc2ccc(-c3ccccc3)cc2)cc1`: the activation was -4.27% (inactive). Next, `O=c1cc(Cn2nnc(-c3ccc(Cl)cc3)n2)nc2sccn12`: 3.21% (inactive); `O=S1(=O)c2ccc(Br)cc2-n2nncc2CN1Cc1cccc(Cl)c1`: -0.853% (inactive); `COc1cccc(OCC(=O)Nc2ccccc2C(N)=O)c1`: 39.1% (active). Next, `Clc1ccc(Nc2nc(-c3cccs3)cs2)nc1`: 25.2% (inactive); `O=C(c1ccc(F)cc1)n1cc(C(=S)N2CCOCC2)c2ccccc21`: -0.566% (inactive). The same measure for `Cc1ccc(C(=O)NNc2ncnc3ccccc23)cc1`: 42.9% (active).

Turning to `COCc1cc(=O)[nH]c(-c2ccc(C(F)(F)F)cc2)n1`, the activation was -1.39% (inactive). Next, `CCOC(=O)[C@]12CCC=C1N(Cc1ccco1)C(=O)[C@H](CC(=O)NCc1cccc(C(F)(F)F)c1)C2`: -1.73% (inactive); `O=C(NCCc1c[nH]c2ccccc12)c1cccc(Br)c1`: 0.278% (inactive).

For `COC(=O)c1ccc(CSc2ccc(S(=O)(=O)N3CCCCC3)cn2)cc1`, the activation was -0.89% (inactive). The same measure for `CN(Cc1ccccc1)S(=O)(=O)c1nnc(NC(=O)c2ccccc2F)s1`: -0.354% (inactive).

Regarding `COc1ccc(C2Nc3ccccc3C(=O)N2c2ccc(Cl)cc2)cc1Cn1cc([N+](=O)[O-])cn1` (stereo unspecified), the activation is 63.8% (active). Next, `COc1ccc(N=Nc2ccc(O)c(P(=O)(c3ccccc3)c3ccccc3)c2)cc1`: 1.19% (inactive); `O=C(NC(=O)N1CCOCC1)c1ccccc1`: -2.28% (inactive); `CCCn1c(N)c(C(=O)CSc2nnc3n2CCCCC3)c(=O)[nH]c1=O`: 44.1% (active). On to `Cc1sc2ncnc(N3CCC(C(=O)NNC(=O)c4ccc(F)cc4)CC3)c2c1C`, for which the activation was 3.2% (inactive).

For `O=C(NC1CCCC1)c1cc(-c2ccccc2)on1`, the activation was 46.9% (active). Next, `C=CCn1nc(C(=O)OCC)cc1-c1sc(NC(=O)c2ccccc2)nc1C`: -1.67% (inactive). Take `CCOC(=O)[C@]12CCCC=C1N(CCC1=CCCCC1)C(=O)[C@H](CC(=O)NCCCCc1ccccc1)C2`: the activation was -3.03% (inactive).

With `CCCn1c(N)c(C(=O)CSc2nnc(Cc3cccs3)n2C2CC2)c(=O)[nH]c1=O`, the activation is 0.611% (inactive). The same measure for `Cc1c(C(=O)NCC2CCCO2)sc2nc(-c3ccccc3)cn12` (stereo unspecified): 8.78% (inactive).

For the compound `c1ccc(C2=Nc3cccc4cccc(c34)N2)cc1`, the activation is -4.88% (inactive).

As to `COC(=O)c1sccc1NC(=S)Nc1ccc(C)cc1`, the activation is 12.9% (inactive). As to `CCc1nc2c(OCCOc3ccccc3)cccn2c1N(C)C(=O)c1ccccc1F`, the activation is -2.42% (inactive).

Take `Cc1ccc(-n2ncc3c(Nc4cccc(C(=O)O)c4)ncnc32)cc1`: the activation is 42.2% (active). With `Cc1ccc(OCC(=O)Nn2cnc3ccccc32)cc1`, the activation is -2.76% (inactive).

Consider `CCCCc1c(-c2ccc(Br)cc2)ncn1CCc1ccccc1OC`, for which the activation is -12.1% (inactive).

On to `O=C(CN1CCN(c2ccc(Cl)cc2)CC1)c1ccccc1`, for which the activation was 0.814% (inactive). The same measure for `Oc1cccc2cc(-c3ccncc3)cnc12`: 4.6% (inactive); for `O=C1N/C(=N\N=C\c2ccco2)SC1Cc1ccc(F)cc1` (stereo unspecified): 1.16% (inactive); for `CC(=O)Nc1ccc(C=CC(=O)c2ccc([N+](=O)[O-])cc2)cc1`: -6.15% (inactive).

Take `Nc1ccc(-c2nnc(-c3ccccc3)o2)cc1`: the activation is 2.79% (inactive). Next, `COc1cc(NC(=O)C2=C(C)OCCS2)c(Cl)cc1C(=O)NCCCN1CCCC(C)C1` (stereo unspecified): 2.04% (inactive); `Cn1c(NC(=O)c2ccccc2)nc2ccccc21`: 19.2% (inactive); `Cc1csc(NC(=O)c2ccc(C)s2)n1`: 43.1% (active).

On to `O=C1Oc2ccccc2C(=O)/C1=C/c1ccccc1O`, for which the activation was -4.19% (inactive). The same measure for `CC1(Oc2cccc(F)c2)CCN(Cc2ccccc2OC(F)F)C1` (stereo unspecified): 0.111% (inactive). The same measure for `COc1ccc2oc(N)nc2c1`: 2.19% (inactive); for `Cn1c(Cn2nnc3ccccc32)nnc1SCC(=O)c1ccccc1F`: 85.8% (active); for `Nc1ccn([C@@H]2O[C@H](C(=O)N[C@H]3CCCCNC3=O)[C@@H](O)[C@H]2O)c(=O)n1`: -3.4% (inactive). Next, `COc1ccc(C2OC(CCc3ccccc3)Cc3[nH]c(=S)[nH]c(=O)c32)cc1` (stereo unspecified): -4.52% (inactive). As for `Cc1ccc(C(=O)CSc2ccccc2C(=O)O)cc1`, the activation is 31.9% (active). Next, `Nc1ncnc2c1ncn2C1OC(CO)CC1O` (stereo unspecified): 0.661% (inactive). The same measure for `COc1ccc(NC(=O)C(c2ccncc2)n2c(=O)c(-c3cc4ccccc4[nH]3)nc3ccccc32)cc1` (stereo unspecified): 16.9% (inactive). Take `Cc1cc(/C=C2/SC(=O)N(CC(=O)OC(C)C)C2=O)c(C)n1C`: the activation was 32.5% (active). The same measure for `COc1ccc(C(=O)Nc2nc(-c3ccc(OC)cc3)c(-c3ccc([N+](=O)[O-])cc3)s2)cc1`: -2.22% (inactive); for `COc1ccc(CC(=O)Nc2nc(-c3ccc(F)c(F)c3)cs2)cc1OC`: -5.88% (inactive); for `COC(=O)[C@]12CCCCC=C1N(Cc1ccc(Cl)cc1Cl)C(=O)[C@H](CC(=O)NCc1cccc3ccccc13)C2`: -3.47% (inactive). The same measure for `O=C(O)c1ccc2c(c1)C(=O)N(c1ccc(/C=C/C(=O)c3ccccc3)cc1)C2=O`: 31.9% (active); for `CCOC(=O)N1CCN(C(=O)C[C@H]2C[C@@]3(C(=O)OC)C(=C[C@H](C4CCCC4)O[C@@H]3C)N(Cc3ccccc3)C2=O)CC1`: -4.54% (inactive); for `CC[C@H](C)[C@H]1CNC(=O)C(=O)N1CC1CCN(CCc2ccc(OC)c(OC)c2)CC1`: -3.36% (inactive). `CCc1c(-c2ccc(F)cc2)ncn1Cc1cccc(-c2ccccc2)c1`: the activation was -4.88% (inactive).

These data come from PubChem BioAssay AID743398 (Broad Institute, 2014).
